From PubChem BioAssay (EPA / NIEHS) come the findings set out here.

Assay [1] deals with human Ephrin type-A Receptor 1 (EphA1), EPHA1 (gene 2041) (UniProt P21709). The assay can be described thus: NVS_ENZ_hEphA1: NovaScreen (NVS) Enzymatic Assay for human Ephrin type-A Receptor 1 (EphA1) (AID 2283158).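 Also: activity is signal loss versus DMSO meaning EphA1 kinase inhibition.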 In short, it runs like this:
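Here the EphA1 protein is recombinant and the substrate fluorescent, with electrophoretic separation before fluorescence detection at 1 hour. Signal loss against DMSO defines activity; plate controls included; follow-up concentration series reach 50 uM.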

For assay [2], the target named is human Esterase Plasma (ES), BCHE (gene 590) (UniProt P06276). In words: NVS_ENZ_hES: NovaScreen (NVS) Enzymatic Assay for human Esterase Plasma (ES) (AID 2283157). In short, it runs like this:
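Chemicals were added to plasma-extracted human enzyme in a cell-free format, and activity was read colorimetrically after 0.25 hour. Activity loss was referenced to DMSO; concentration-response top dose was 50 uM.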

Assay [3] has as its target human Janus Kinase 2 (Jak2), JAK2 (gene 3717) (UniProt O60674). In words: NVS_ENZ_hJak2: NovaScreen (NVS) Enzymatic Assay for human Janus Kinase 2 (Jak2) (AID 2283169). In short, it runs like this:
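Cell-free recombinant human JAK2 enzyme activity assay, fluorescence/electrophoretic mobility shift read 1 h after dosing. Screened in duplicate at 25 uM, then concentration-response up to 50 uM; activity as signal loss relative to DMSO.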

For assay [4], the target named is human LYN Proto-Oncogene, Src family Tyrosine Kinase (LynA), LYN (gene 4067) (UniProt P07948). In words: NVS_ENZ_hLynA: NovaScreen (NVS) Enzymatic Assay for human LYN Proto-Oncogene, Src family Tyrosine Kinase (LynA) (AID 2283173). The procedure, abridged:
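Recombinant kinase with fluorescent substrate; product separated from substrate by electrophoretic mobility shift and read 1 h after dosing. Duplicate screen at 25 uM, then concentration-response up to 50 uM; activity scored as signal loss against DMSO.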

Assay [5] addresses human Mitogen- and Stress-activated Protein Kinase-1 (Msk1), RPS6KA5 (gene 9252) (UniProt O75582). In words: NVS_ENZ_hMsk1: NovaScreen (NVS) Enzymatic Assay for human Mitogen- and Stress-activated Protein Kinase-1 (Msk1) (AID 2283187). The procedure, abridged: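 Recombinant kinase with fluorescent substrate; product separated by electrophoretic mobility shift, read 1 h after dosing. Screened in duplicate at 25 uM; hits (e.g. ≥30% inhibition) tested in concentration–response up to 50 uM. DMSO baseline.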

For assay [6], the target named is human Phosphodiesterase 4A1 (PDE4A1), PDE4A (gene 5141) (UniProt P27815). In words: NVS_ENZ_hPDE4A1: NovaScreen (NVS) Enzymatic Assay for human Phosphodiesterase 4A1 (PDE4A1) (AID 2283191). The procedure, abridged:
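Cell-free recombinant human PDE4A1 with fluorescent substrate; product separated by electrophoretic mobility shift, 1 h. Screened at 25 uM, then up to 50 uM in concentration-response; loss of signal fitted against DMSO.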

Assay [7] deals with human Phosphodiesterase 5 (PDE5), PDE5A (gene 8654) (UniProt O76074). The assay can be described thus: NVS_ENZ_hPDE5: NovaScreen (NVS) Enzymatic Assay for human Phosphodiesterase 5 (PDE5) (AID 2283194). The procedure, abridged: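 Recombinant human PDE5 with specific substrate, read 1 h after dosing by fluorescence with electrophoretic mobility-shift separation of substrate and product. Initial single-concentration duplicate screen at 25 uM, actives followed in concentration series; loss of activity versus DMSO.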

Assay [8] deals with human Phosphodiesterase 10 (PDE10), PDE10A (gene 10846) (UniProt Q9Y233). The assay can be described thus: NVS_ENZ_hPDE10: NovaScreen (NVS) Enzymatic Assay for human Phosphodiesterase 10 (PDE10) (AID 2283195). The procedure, abridged:
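PDE10A, cell-free; 1 h incubation; fluorescence intensity + electrophoretic mobility shift separating substrate/product; DMSO = baseline; 25 uM duplicate primary, CRC up to 50 uM.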

Assay [9] concerns the target Glycogen synthase kinase-3 beta (Homo sapiens) (UniProt P49841). The assay can be described thus: NVS_ENZ_hGSK3b: NovaScreen (NVS) Enzymatic Assay for human Glycogen Synthase Kinase-3 beta (GSK3b) (AID 2283165). The procedure, abridged: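 Recombinant enzyme with specific fluorescent substrate, 1 h, product separated by electrophoretic mobility shift. Primary duplicate screen at 25 uM; actives (e.g. 30% inhibition) followed in singleton concentration-response to 50 uM. Signal loss fitted versus DMSO.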

Assay [10] concerns the target Collagenase 3 (Homo sapiens) (UniProt P45452). In words: NVS_ENZ_hMMP13: NovaScreen (NVS) Enzymatic Assay for human Matrix Metalloproteinase-13 (MMP13) (AID 2283182). In short, it runs like this:
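Recombinant MMP13 cleaving fluorescent substrate, cell-free, measured 1 h after dosing. Primary duplicate screen at 25 uM; actives tested in concentration-response up to 50 uM; loss of signal relative to DMSO.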

The target of assay [11] is human Matrix Metalloproteinase-2 (MMP2), MMP2 (gene 4313) (UniProt P08253). In words: NVS_ENZ_hMMP2: NovaScreen (NVS) Enzymatic Assay for human Matrix Metalloproteinase-2 (MMP2) (AID 2283184). The procedure, abridged:
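Cell-free recombinant MMP2 activity with a fluorescent substrate, read 1 h after dosing. Primary screen in duplicate at 25 uM; actives then run in concentration series; loss of signal fitted versus DMSO.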

For assay [12], the target named is human Matrix Metalloproteinase-3 (MMP3), MMP3 (gene 4314) (UniProt P08254). In words: NVS_ENZ_hMMP3: NovaScreen (NVS) Enzymatic Assay for human Matrix Metalloproteinase-3 (MMP3) (AID 2283185). The procedure, abridged:
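Cell-free recombinant human MMP3 activity, fluorescence intensity read 1 h after dosing. Primary screen duplicate at 25 uM, actives retested in concentration series; loss of signal vs DMSO baseline.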

In assay [13] the target is human Matrix Metalloproteinase-9 (MMP9), MMP9 (gene 4318) (UniProt P14780). In words: NVS_ENZ_hMMP9: NovaScreen (NVS) Enzymatic Assay for human Matrix Metalloproteinase-9 (MMP9) (AID 2283190).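 Also: cell-free recombinant MMP9 protease activity read by fluorescent substrate signal; active means inhibition seen as loss of fluorescence signal versus DMSO.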 In short, it runs like this:
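Cell-free fluorescence-intensity enzyme activity assay using extracted protein, read 1 h after dosing. Loss of signal versus DMSO baseline indicates inhibition; primary screen in duplicate at 25 uM, actives followed up in concentration series.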

Assay [14] concerns the target Histone deacetylase 3 (Homo sapiens) (UniProt O15379). The assay can be described thus: NVS_ENZ_hHDAC3: NovaScreen (NVS) Enzymatic Assay for human Histone Deacetylase 3 (HDAC3) (AID 2283163). The procedure, abridged: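 Recombinant human HDAC3 with fluorescent substrate, 1 h after dosing; product separated from substrate by electrophoretic mobility shift and read by fluorescence. Primary screen at 25 uM in duplicate; actives (e.g. ≥30% inhibition) retested in concentration-response up to 50 uM.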

Assay [15] has as its target Mitogen-activated protein kinase 3 (Homo sapiens) (UniProt P27361). The assay can be described thus: NVS_ENZ_hMAPK3: NovaScreen (NVS) Enzymatic Assay for human Mitogen-Activated Protein Kinase 3 (MAPK 3) (AID 2283177). In short, it runs like this: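 Cell-free enzymatic assay with recombinant protein and specific substrate; fluorescence and electrophoretic mobility shift read-out 1 h after dosing. Primary screen duplicate at 25 uM; actives then run in concentration-response up to 50 uM, loss of signal versus DMSO.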

The target in assay [16] is cAMP-dependent protein kinase catalytic subunit alpha (Homo sapiens) (UniProt P17612). The assay can be described thus: NVS_ENZ_hPKA: NovaScreen (NVS) Enzymatic Assay for human Protein Kinase A (PKA) (AID 2283192). The procedure, abridged:
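Recombinant human PKA with specific fluorescent substrate, product separated by electrophoretic mobility shift, read 1 h after dosing. Primary screen at 25 uM in duplicate; actives then run in concentration-response up to 50 uM, activity relative to DMSO.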

The target in assay [17] is human Insulin Receptor (InsR), INSR (gene 3643) (UniProt P06213). In words: NVS_ENZ_hInsR: NovaScreen (NVS) Enzymatic Assay for human Insulin Receptor (InsR) (AID 2283168). The procedure, abridged:
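Fluorescent substrate phosphorylation by recombinant kinase, product resolved by electrophoretic mobility shift, read 1 h after dosing. Screened in duplicate at 25 uM; hits (e.g., 30% inhibition) run in concentration-response to 50 uM; DMSO as baseline.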

Assay [18] concerns the target human Matrix Metalloproteinase-7 (MMP7), MMP7 (gene 4316) (UniProt P09237). The assay can be described thus: NVS_ENZ_hMMP7: NovaScreen (NVS) Enzymatic Assay for human Matrix Metalloproteinase-7 (MMP7) (AID 2283183). In short, it runs like this: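 Cell-free fluorescence enzymatic assay read 1 h after compound addition, activity loss analyzed against DMSO. Primary duplicate testing at 25 uM; compounds meeting threshold rerun in singleton concentration-response up to 50 uM.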

Assay [19] has as its target human c-Jun N-terminal Kinases (JNK2), MAPK9 (gene 5601) (UniProt P45984). In words: NVS_ENZ_hJNK2: NovaScreen (NVS) Enzymatic Assay for human c-Jun N-terminal Kinases (JNK2) (AID 2283171). In short, it runs like this:
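Cell-free recombinant human JNK2 activity assay; fluorescent substrate and product separated by electrophoretic mobility shift, read 1 h after dosing. Primary duplicate screen at 25 uM; actives run in concentration-response up to 50 uM, relative to DMSO.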

Inconclusive results are not listed. Active and inactive are the calls of the source. The calls were made as follows: active = hit-call score of the fitted dose curve at least 0.9, where 1 is the maximum; inconclusive = response in the unintended direction; inactive = score below 0.9.

Sequence of Glycogen synthase kinase-3 beta (Homo sapiens) (P49841 whole entry, looked up): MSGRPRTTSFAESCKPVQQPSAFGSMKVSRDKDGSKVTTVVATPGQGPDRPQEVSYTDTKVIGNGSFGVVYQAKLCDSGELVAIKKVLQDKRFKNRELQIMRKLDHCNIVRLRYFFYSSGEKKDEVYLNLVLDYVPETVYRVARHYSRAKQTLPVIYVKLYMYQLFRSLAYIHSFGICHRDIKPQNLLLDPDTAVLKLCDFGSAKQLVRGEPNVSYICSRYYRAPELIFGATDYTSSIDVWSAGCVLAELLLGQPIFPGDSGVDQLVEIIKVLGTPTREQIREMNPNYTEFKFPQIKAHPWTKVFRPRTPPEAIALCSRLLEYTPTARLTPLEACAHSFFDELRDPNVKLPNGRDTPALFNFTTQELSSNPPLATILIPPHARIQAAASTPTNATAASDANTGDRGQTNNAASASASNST
Sequence of human Matrix Metalloproteinase-9 (MMP9), MMP9 (gene 4318) (P14780 whole entry, looked up): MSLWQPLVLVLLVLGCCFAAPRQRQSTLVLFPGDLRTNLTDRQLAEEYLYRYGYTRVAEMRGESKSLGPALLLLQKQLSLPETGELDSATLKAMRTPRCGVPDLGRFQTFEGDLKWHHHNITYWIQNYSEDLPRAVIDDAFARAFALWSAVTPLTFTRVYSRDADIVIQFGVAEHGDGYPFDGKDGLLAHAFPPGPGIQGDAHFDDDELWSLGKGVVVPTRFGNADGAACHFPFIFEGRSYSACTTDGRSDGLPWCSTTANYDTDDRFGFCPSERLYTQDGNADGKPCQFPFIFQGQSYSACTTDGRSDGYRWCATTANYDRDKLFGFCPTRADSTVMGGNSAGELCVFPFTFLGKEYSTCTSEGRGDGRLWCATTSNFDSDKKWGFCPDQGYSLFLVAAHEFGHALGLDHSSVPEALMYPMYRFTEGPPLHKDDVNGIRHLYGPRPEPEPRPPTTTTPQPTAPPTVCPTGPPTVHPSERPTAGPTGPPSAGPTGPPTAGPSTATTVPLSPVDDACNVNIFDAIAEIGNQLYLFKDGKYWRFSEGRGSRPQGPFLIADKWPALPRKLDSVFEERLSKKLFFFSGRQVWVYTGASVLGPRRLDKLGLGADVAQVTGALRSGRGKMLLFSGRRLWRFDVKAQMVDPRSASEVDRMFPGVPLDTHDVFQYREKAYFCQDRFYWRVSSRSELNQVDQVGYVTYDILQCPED
Sequence of human Matrix Metalloproteinase-2 (MMP2), MMP2 (gene 4313) (P08253 whole entry, looked up): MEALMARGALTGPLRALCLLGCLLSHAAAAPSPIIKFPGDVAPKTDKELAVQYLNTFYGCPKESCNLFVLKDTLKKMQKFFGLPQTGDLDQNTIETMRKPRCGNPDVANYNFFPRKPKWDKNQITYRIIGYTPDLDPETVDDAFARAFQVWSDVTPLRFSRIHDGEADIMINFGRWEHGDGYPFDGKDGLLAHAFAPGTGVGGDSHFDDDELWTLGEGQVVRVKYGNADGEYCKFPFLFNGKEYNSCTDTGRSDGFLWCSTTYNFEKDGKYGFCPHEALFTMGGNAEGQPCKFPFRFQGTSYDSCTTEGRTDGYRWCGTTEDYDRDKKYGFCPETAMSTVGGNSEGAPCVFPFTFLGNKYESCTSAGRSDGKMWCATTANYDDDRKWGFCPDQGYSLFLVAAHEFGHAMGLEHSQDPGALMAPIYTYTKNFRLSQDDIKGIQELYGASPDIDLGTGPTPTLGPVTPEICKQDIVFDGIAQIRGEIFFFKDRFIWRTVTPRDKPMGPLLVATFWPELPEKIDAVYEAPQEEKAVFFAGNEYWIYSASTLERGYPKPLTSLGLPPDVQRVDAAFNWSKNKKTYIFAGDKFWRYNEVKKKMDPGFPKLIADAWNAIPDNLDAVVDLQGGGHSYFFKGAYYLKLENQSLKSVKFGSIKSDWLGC
Sequence of human Esterase Plasma (ES), BCHE (gene 590) (P06276 whole entry, looked up): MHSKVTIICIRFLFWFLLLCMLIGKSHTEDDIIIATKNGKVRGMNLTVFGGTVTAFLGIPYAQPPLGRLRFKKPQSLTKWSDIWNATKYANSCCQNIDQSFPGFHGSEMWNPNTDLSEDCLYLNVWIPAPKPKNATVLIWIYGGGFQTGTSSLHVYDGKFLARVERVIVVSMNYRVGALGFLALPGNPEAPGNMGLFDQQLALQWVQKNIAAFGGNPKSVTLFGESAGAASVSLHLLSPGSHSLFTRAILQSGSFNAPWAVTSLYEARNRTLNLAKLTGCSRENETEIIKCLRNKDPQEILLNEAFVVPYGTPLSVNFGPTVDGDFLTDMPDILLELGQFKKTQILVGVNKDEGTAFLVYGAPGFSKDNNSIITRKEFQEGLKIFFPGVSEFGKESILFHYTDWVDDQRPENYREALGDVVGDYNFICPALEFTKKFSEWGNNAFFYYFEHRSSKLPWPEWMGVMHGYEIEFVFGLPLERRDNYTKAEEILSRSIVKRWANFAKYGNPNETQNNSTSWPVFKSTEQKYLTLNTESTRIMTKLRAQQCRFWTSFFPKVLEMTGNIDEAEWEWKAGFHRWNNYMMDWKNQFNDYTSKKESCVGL
Sequence of human Ephrin type-A Receptor 1 (EphA1), EPHA1 (gene 2041) (P21709 whole entry, looked up): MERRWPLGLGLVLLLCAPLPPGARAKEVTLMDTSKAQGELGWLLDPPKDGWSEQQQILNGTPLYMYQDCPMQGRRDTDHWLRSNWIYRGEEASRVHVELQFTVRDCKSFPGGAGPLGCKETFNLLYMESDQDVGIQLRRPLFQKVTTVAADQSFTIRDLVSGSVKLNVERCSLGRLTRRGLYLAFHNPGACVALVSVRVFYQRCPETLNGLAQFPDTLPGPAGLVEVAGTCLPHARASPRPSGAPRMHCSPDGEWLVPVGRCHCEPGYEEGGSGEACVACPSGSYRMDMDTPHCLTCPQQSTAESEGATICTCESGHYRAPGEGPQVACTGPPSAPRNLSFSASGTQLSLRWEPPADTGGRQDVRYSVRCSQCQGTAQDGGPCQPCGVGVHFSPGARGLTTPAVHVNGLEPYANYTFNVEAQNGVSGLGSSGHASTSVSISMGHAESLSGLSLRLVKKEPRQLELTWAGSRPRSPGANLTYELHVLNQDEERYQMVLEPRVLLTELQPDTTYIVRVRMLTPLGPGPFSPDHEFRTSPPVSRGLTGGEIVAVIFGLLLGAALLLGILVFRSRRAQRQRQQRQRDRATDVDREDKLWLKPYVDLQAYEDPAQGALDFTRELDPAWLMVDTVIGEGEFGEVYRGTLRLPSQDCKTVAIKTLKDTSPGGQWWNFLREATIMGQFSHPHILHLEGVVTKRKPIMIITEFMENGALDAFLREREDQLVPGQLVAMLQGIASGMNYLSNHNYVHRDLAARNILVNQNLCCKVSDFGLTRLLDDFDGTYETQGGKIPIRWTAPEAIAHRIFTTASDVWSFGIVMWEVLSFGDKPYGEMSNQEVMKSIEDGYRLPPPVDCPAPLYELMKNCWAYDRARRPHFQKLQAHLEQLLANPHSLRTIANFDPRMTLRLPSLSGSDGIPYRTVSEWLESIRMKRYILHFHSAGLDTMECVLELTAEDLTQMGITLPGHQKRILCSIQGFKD
Sequence of Mitogen-activated protein kinase 3 (Homo sapiens) (P27361 whole entry, looked up): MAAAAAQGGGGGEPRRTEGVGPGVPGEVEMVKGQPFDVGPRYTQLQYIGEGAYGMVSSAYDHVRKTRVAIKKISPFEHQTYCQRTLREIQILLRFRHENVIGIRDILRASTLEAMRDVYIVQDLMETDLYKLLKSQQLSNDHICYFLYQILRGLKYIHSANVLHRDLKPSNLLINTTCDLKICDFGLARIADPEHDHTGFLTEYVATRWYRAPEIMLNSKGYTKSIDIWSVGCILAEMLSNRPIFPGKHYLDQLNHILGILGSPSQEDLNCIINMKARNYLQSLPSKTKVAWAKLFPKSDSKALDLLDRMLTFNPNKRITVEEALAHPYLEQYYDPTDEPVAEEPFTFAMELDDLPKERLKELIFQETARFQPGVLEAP
Sequence of human Matrix Metalloproteinase-3 (MMP3), MMP3 (gene 4314) (P08254 whole entry, looked up): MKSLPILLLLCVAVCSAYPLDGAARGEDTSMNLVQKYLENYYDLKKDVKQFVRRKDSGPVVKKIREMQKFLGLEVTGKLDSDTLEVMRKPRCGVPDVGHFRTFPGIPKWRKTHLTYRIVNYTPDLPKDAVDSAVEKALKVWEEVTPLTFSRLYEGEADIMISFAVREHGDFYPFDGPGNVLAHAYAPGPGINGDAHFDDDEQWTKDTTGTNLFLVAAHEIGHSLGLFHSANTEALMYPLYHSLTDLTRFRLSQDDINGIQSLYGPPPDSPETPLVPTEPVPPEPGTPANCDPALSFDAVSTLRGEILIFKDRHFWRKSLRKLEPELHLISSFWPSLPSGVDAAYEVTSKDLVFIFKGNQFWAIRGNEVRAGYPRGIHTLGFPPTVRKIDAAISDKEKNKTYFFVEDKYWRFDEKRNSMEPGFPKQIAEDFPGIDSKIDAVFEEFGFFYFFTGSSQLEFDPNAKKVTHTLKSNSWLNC
Sequence of Histone deacetylase 3 (Homo sapiens) (O15379 whole entry, looked up): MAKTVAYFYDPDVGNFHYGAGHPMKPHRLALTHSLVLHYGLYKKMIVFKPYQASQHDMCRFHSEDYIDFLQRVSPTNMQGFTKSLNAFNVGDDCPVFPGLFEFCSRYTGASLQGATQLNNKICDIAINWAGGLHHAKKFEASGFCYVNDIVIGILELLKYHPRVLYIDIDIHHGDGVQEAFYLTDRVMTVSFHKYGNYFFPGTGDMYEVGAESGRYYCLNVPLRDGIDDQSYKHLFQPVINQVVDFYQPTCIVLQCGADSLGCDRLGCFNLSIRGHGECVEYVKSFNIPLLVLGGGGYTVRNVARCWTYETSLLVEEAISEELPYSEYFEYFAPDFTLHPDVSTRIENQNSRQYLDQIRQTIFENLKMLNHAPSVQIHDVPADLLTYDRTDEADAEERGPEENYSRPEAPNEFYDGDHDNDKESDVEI
Sequence of human Matrix Metalloproteinase-7 (MMP7), MMP7 (gene 4316) (P09237 whole entry, looked up): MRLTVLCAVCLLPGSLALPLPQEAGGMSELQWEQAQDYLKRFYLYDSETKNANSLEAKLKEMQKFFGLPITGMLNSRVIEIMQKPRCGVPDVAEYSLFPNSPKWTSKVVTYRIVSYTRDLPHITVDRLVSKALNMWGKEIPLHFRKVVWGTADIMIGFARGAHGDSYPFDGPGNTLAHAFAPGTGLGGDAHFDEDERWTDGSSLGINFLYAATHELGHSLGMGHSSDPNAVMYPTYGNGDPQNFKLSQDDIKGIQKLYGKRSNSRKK

In the case of `CC1(C)NC(=O)N(c2ccc([N+](=O)[O-])c(C(F)(F)F)c2)C1=O`, the call in assay [1] was inactive.
Same read-out and setting: next, `CC(O)CC(C)(C)O` (stereo unspecified): “inactive”.
Regarding `CCN(CC)C(=O)c1cc(S(=O)(=O)Cc2ccccc2)c(N2CCC(c3ccccc3)CC2)cc1N(CC)CCN(C)C`, the AC50 was 0.0737 µM (active) in [2], 9.38 µM (active) in assay [6] and 16 µM (active) in assay [8]. Further, the call in [3], in [4], in assay [5] and in [7] was inactive.
Consider `CCCCCCCCCCCCO`, for which the outcome in [9] was inactive.
Take `CCN(Cc1cccnc1)C(=O)c1cccc(Cl)c1[C@]1(C)C(=O)N(Cc2ccc(OC)cc2OC)c2ccc(Cl)cc21`: the AC50 in [2] is 16.8 µM (active); in assay [10], 9.38 µM (active); in [11], 14.8 µM (active); in assay [13], 24.9 µM (active). Further, the compound was called inactive in assay [9] and in assay [12].
With `CC(=O)N1CCN(c2ccc(OC[C@H]3CO[C@](Cn4ccnc4)(c4ccc(Cl)cc4Cl)O3)cc2)CC1`, the outcome in assay [14] was inactive.
As to `CCCCCCCCN(C)CCCCCCCC`, in assay [1], the call was inactive.
As for `Cc1occc1C(=O)Nc1ccc(C(=O)N2CCC(F)(F)/C(=C\C(=O)N3CCC(N4CCCCC4)CC3)c3ccccc32)cc1`, the compound was called inactive in assay [2].
For `CC/C(=C(/CC)c1ccc(O)cc1)c1ccc(O)cc1`, the outcome in [2], in assay [1], in assay [15], in assay [11], in assay [6] and in [16] was inactive. In [7], the result was inactive.
For the compound `Oc1ccc2ccccc2c1`, the outcome in [2] was inactive.
As for `Cc1c2ccccc2c(C)c2c1ccc1ccccc12`, the compound was called inactive in [2] and in assay [10].
As for `CN(C)C(=O)C1(N2CCCCC2)CCN(CC[C@@]2(c3ccc(Cl)c(Cl)c3)CN(C(=O)c3ccccc3)CCO2)CC1`, the AC50 in [2] is 17.5 µM (active). For the same compound, the call in [13] and in assay [7] was inactive.
Take `CCCCOC(=O)c1ccc(O)cc1`: the call in [2] and in assay [12] was inactive. In assay [10], the AC50 is 25 µM (active).
For the compound `CCCCCc1ccc(N)cc1`, in assay [1], the compound was classed as inactive.
`O=C1O[C@H]([C@@H](O)CO)C(O)=C1O`: the compound was classed as inactive in assay [1], in assay [17] and in [12].
In the case of `O=C1c2ccccc2C(=O)N1CCc1noc(-c2ccc(CN3CCCCCC3)s2)n1`, the AC50 in assay [2] is 18.2 µM (active).
For the compound `c1ccc(C[n+]2cccc3ccccc32)cc1`, the result in [2] and in [14] was inactive.
Turning to `CN(C)c1ccc(C(=C2C=CC(=[N+](C)C)C=C2)c2ccc(N(C)C)cc2)cc1`, the AC50 in assay [2] is 1.62 µM (active); in assay [13], 14.5 µM (active). The outcome in assay [12] was inactive.
Take `O=c1ccc2ccccc2o1`: in assay [9], the call was inactive.
In the case of `CCOC(=O)O[C@H](C)OC(=O)c1ccc2c(c1)cc(C(=O)NC1CCN(C(C)C)CC1)n2Cc1cc(-c2ccc(Cl)s2)on1`, the AC50 is 9.43 µM (active) in assay [2], 15.2 µM (active) in [10] and 30.9 µM (active) in assay [13].
On to `NCc1cccc(C2CCN(C(=O)c3ccc(C#Cc4ccccc4F)o3)CC2)c1`, for which the AC50 was 25 µM (active) in assay [2], 19.5 µM (active) in assay [10], 10.1 µM (active) in [11] and 30.1 µM (active) in assay [13].
As for `O=CCCCC=O`, the result in assay [2] and in assay [15] was inactive.
Take `C[C@]12CC[C@@H]3c4ccc(O)cc4CC[C@H]3[C@@H]1CC[C@H]2O`: the outcome in [2] and in assay [18] was inactive.
Consider `Oc1ccccc1`, for which the outcome in [9] was inactive.
For the compound `COc1cc(C(=O)NC2CCN(C)CC2)ccc1Nc1ncc2c(n1)N(C1CCCC1)CC(F)(F)C(=O)N2C`, the outcome in assay [2], in assay [19] and in assay [15] was inactive. Further, the AC50 in assay [17] is 0.00746 µM (active); in assay [6], 9.1 µM (active); in assay [16], 6.04 µM (active); in assay [7], 0.00376 µM (active); in assay [8], 3.76 µM (active).
